Our source for the inhibition values is PubChem BioAssay AID485344 (National Center for Advancing Translational Sciences (NCATS), 2010).

As a reminder, the inhibition is the relative decrease from the control value, in per cent.

Screen size: about 340,000 compounds; about 6,900 (2%) were called active. No stated cut-off is given here; in the data, active means inhibition above about 30%; inactive means below that, where a call was filed. Many of the other results were omitted from the sample, so actives are more common in it than they were.

The test deals with D(2) dopamine receptor (Homo sapiens) (UniProt P14416). The test can be described thus: HTS Assay for Allosteric Antagonists of the Human D2 Dopamine Receptor: Primary Screen for Antagonists. Further: 0% is about no effect. The settings on record: HEK293 TREx D2 cells, calcium flux, dopamine EC80; at 10 µM; stronger effect = higher value. The method, boiled down: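 Measurement of antagonist activity uses fluorescent calcium dye in inducible HEK293 T-REx D2 cells: 10 s baseline, compound addition with 180 s read, EC80 dopamine addition with a further 180 s read.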
Sequence of D(2) dopamine receptor (Homo sapiens) (P14416 whole entry, looked up): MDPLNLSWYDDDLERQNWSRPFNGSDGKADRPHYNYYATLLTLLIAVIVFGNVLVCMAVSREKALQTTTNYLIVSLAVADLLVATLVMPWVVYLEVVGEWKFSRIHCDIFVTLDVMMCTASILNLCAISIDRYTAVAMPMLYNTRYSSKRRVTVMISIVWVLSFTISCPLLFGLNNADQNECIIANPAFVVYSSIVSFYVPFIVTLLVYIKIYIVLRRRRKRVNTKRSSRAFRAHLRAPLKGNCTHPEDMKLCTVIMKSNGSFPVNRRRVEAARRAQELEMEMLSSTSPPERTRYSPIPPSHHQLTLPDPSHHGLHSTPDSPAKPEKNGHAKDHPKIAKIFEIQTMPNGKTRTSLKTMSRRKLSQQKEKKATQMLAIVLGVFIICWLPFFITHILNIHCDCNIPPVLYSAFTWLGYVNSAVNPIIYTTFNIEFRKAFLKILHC
Regarding `Cc1ccc(C)c(OCC(=O)NNC(=O)C2CCC2)c1`, the inhibition is -10.9% (inactive).
For `Cc1ccc(S(=O)(=O)N(C)C)cc1NC(=O)c1ccc(-n2cncn2)c([N+](=O)[O-])c1`, the inhibition was 2.81% (inactive).
The value for `COc1ccccc1CNS(=O)(=O)c1cc(C(=O)NCc2ccccn2)c(Cl)cc1Cl` was -2.76% (inactive); that for `Cc1ccc(C)c(OCCC(=O)OCC(=O)c2ccc3c(c2)NC(=O)CO3)c1` was -0.691% (inactive); that for `CCC(CC)C(=O)Nc1ccc(S(=O)(=O)Nc2nccs2)cc1` was 32.1% (active).
For the compound `CC(C(=O)Nc1ccc(S(=O)(=O)N2CCCC2)cc1)N(C)Cc1ccc(F)cc1` (configuration not stated), the inhibition was -65.3% (inactive).
To `CCN(CC(=O)Nc1ccc(OC)cc1)C(=O)c1ccc(=O)n(Cc2ccccc2)n1` belongs 7.28% (inactive).
As to `CCn1nc(C(=O)NNC(=O)C2CSC3(C)CCC(=O)N23)c2ccccc2c1=O` (configuration not stated), the inhibition was -19.4% (inactive).
As to `CC(C)(C)OC(=O)N/N=C/c1cn(-c2ccccc2)nc1-c1cccnc1`, the inhibition was -2.64% (inactive).
For the compound `COc1cccc(NC(=O)CN(C)C(=O)c2cc(C3CC3)nn2-c2ccccc2)c1`, the inhibition was -0.486% (inactive).
As to `C=CCN(c1ccc(C(=O)Nc2cc(C)cc(C)c2)cc1)S(C)(=O)=O`, the inhibition is -5.69% (inactive).
For the compound `CC(C)OC(=O)CN1C(=O)C(=O)c2ccccc21`, the inhibition is 2.86% (inactive).
For `CC(C)CCN1CCN(Cc2ccc(C(F)(F)F)cc2)CC1CCO` (configuration not stated), the inhibition is 14.1% (inactive).
To `O=C(c1ccc(OC2CCN(C/C=C/c3ccc(F)cc3)CC2)cc1)N1CCCCC1` belongs 26.2% (inactive); to `CCOc1ccc(NS(=O)(=O)c2ccc(Cl)c(C(=O)N(C)Cc3cccnc3)c2)cc1`, 10.8% (inactive); to `CCN(CC(=O)NCc1ccc(Cl)cc1)C(=O)c1c(C)noc1C`, 30.3% (active).
Turning to `CC(C)Cc1nnc(NC(=O)CCNC(=O)c2ccccc2Cl)s1`, the inhibition is -3.78% (inactive).
Take `CN(C(=O)COC(=O)c1ccc(Br)o1)c1c(N)n(Cc2ccccc2)c(=O)[nH]c1=O`: the inhibition is 1.2% (inactive).
In the case of `CCCc1[nH]nc2c1C(c1ccc(OC)c(Cn3nc(C)c(Br)c3C)c1)C(C#N)=C(N)O2` (configuration not stated), the inhibition is -23.9% (inactive).
Take `CC(C(=O)N1CCc2ccccc21)N(C)CC(=O)Nc1ccc(F)cc1` (configuration not stated): the inhibition was 17.3% (inactive).
The value for `Cc1nnc(NC(=O)c2ccc3nccnc3c2)s1` was 3.14% (inactive); that for `CCOc1ccc(C(=O)NCC(=O)N2CCCCCCC2)cc1OCC` was -3.78% (inactive).
To `CNC(=O)C1CC(=O)N(c2ccc(OCC(=O)Nc3ccccc3C)cc2)C1` (configuration not stated) belongs 12.9% (inactive); to `Cc1ccc(S(=O)(=O)NCCC(=O)NCc2ccc(Cl)cc2)cc1C`, -19% (inactive); to `CC(O)CNCCOc1cccc(Oc2ccccc2)c1` (configuration not stated), -19.3% (inactive).
As for `O=C(NCC(c1ccco1)N1CCc2ccccc21)c1cccc(F)c1` (configuration not stated), the inhibition was 5.81% (inactive).
As to `COc1ccc(OCCCCN2CCC(C)CC2)cc1`, the inhibition is 7.68% (inactive).
In the case of `O=C(CCc1nnc(CCCCc2ccccc2)o1)NC(c1cccnc1)C(F)(F)F` (configuration not stated), the inhibition was 32.7% (active).
In the case of `OCCC1CN(Cc2cccc(O)c2)CCN1CCc1ccccc1` (configuration not stated), the inhibition is 54.8% (active).
In the case of `O=C(NC1CCCCCC1)C1CCN(C(=O)c2ccc(Cl)cc2)CC1`, the inhibition is -21.8% (inactive).
Regarding `O=c1nc2s/c(=C\c3ccco3)c(=O)n2nc1Cc1ccccc1`, the inhibition is -1.5% (inactive).
For `COc1ccc(CNC(=O)c2ccc(NS(=O)(=O)c3ccc4[nH]c(=O)[nH]c4c3)cc2)cc1OC`, the inhibition was -22.9% (inactive).
For the compound `CC(C)CCN1CCN=C1N(C)C`, the inhibition is 8.98% (inactive).
In the case of `CC(NC(=O)CN(C)S(=O)(=O)c1ccc(F)cc1)C1CC2CCC1C2` (configuration not stated), the inhibition was 2.6% (inactive).
On to `O=C(CCc1nc(-c2ccccc2)no1)Nc1cccc(C(=O)NC2CC2)c1`, for which the inhibition was -8.46% (inactive).
For the compound `CC(=O)Nc1ccc(S(=O)(=O)NC(C)C(=O)OCCOc2ccc(F)cc2)cc1` (configuration not stated), the inhibition was 8.18% (inactive).
For `COc1c(O)cc2oc(-c3ccc(O)c(O)c3)cc(=O)c2c1O`, the inhibition is 36.2% (active).
On to `CC1(C(=O)OCC(=O)Nc2ncc(Cl)cc2Cl)CC1(Cl)Cl` (configuration not stated), for which the inhibition was 11.7% (inactive).
`COc1ccc(S(=O)(=O)N2CCOCC2)cc1NC(=O)Cc1coc2cc(C)ccc12`: the inhibition was -8.41% (inactive).
With `Oc1ccc(CN2CCN(c3ncccn3)CC2)cc1`, the inhibition was 84.3% (active).
On to `O=C(NNC(=O)c1cc(S(=O)(=O)N2CCCCC2)ccc1Cl)c1ccccc1O`, for which the inhibition was 9.25% (inactive).
Consider `CC(=O)Nc1ccc(OCC(O)CN2CCN(c3ccccc3Cl)CC2)cc1` (configuration not stated), for which the inhibition was 76.3% (active).
For the compound `CC(C)C(=O)NCc1cc(-c2ccc(Cl)cc2)no1`, the inhibition is 41.7% (active).
For `CC(=O)Nc1ccc(S(=O)(=O)N2CCn3cccc3C2C)cc1` (configuration not stated), the inhibition was 2.61% (inactive).
Consider `CC1CN(C2CCN(C(=O)COc3ccccc3)CC2)CC(C)O1` (configuration not stated), for which the inhibition is -12.1% (inactive).
On to `CCCCn1c(O)c(N=NC(=O)Cn2c(C(F)(F)F)nc3ccccc32)c2ccccc21`, for which the inhibition is 16.8% (inactive).
To `CC1(C)OC(=O)N2CCc3ccccc3C21C` (configuration not stated) belongs 40.5% (active).
The value for `C=CCc1ccccc1OCC(O)CN1CCN(CCO)CC1` (configuration not stated) was -21.6% (inactive).
In the case of `O=C(CN1CCN(c2ccccc2)CC1)Nc1ccc(F)cc1`, the inhibition was 13.5% (inactive).
The value for `Cc1cccc(C(=O)NNC(=O)CSc2nnc(C(C)C)n2C)c1` was 41.8% (active); that for `O=C(Cc1csc(Nc2nc(=S)[nH]c3ccccc23)n1)NCCCN1CCN(c2cccc(Cl)c2)CC1` was 69.4% (active).
Consider `O=C(CN1CCN(c2ccccc2O)CC1)NC(=O)NCc1ccccc1`, for which the inhibition was -6.15% (inactive).
On to `CN(Cc1ccccc1F)C(=O)C(Cc1ccccc1)NC(=O)c1ccccc1` (configuration not stated), for which the inhibition was -5.32% (inactive).
As to `CC(C)(C)c1ccc(S(=O)(=O)N2CCN(C(=O)c3ccc4c(c3)C(=O)N(Cc3ccncc3)C4=O)CC2)cc1`, the inhibition is -6.14% (inactive).
Regarding `CCC(CC)C(=O)N1CCN(c2cccc(C)c2C)CC1`, the inhibition was -16.7% (inactive).
As for `O=[N+]([O-])c1ccc(O)c(/C=N/Nc2ccccc2[N+](=O)[O-])c1`, the inhibition is 20.9% (inactive).
Consider `CC(=O)NCC(O)c1ccc([N+](=O)[O-])cc1` (configuration not stated), for which the inhibition was 12.7% (inactive).
